Several values for one entry are separate records, joined by “and”; a condition that tells them apart may be missing. Identical values can stand only once. Records with an inconclusive call do not appear. Entries that show only a call come without a potency. Activity calls are given as the source filed them. Unless noted, calls come from the whole dose curve; as a rule, active = well fitted curve in the direction sought with a large enough effect; inconclusive = small, poorly fitted or top-dose-only effect, or another doubt; inactive = no such curve, though single readings can be large; an effect the other way counts as inactive or inconclusive.
What was measured:
[1] = Cellular Toxicity (caspase-3) Jurkat (AID 655); settings: Jurkat caspase-3 activation, luminescence; caspase-3 activation: at 92.2 µM (top of the series), DMSO = 0%, tamoxifen = 100%;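 note: cells exposed to compound for 16 h at 37 °C before reading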
Method in brief: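 Jurkat cells (5000/well) in complete medium were treated with compounds for 16 hr at 37 °C, then Caspase-Glo 3/7 luminescence was read after 20 min at room temperature. Data normalized to DMSO (basal) and 100 uM tamoxifen (100%); AC50 from Hill fit.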

[2] = MultiTox-Fluor Cytotoxicity Assay - LYMP1-002 - Live Cells (AID 955)
Method in brief: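 Cytotoxicity in the human lymphoblastoid line LYMP1-002 is measured as loss of live-cell protease activity after 16 h treatment in complete culture medium. AC50 is derived from Hill-equation fits of qHTS concentration-response data.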

[3] = Cell Viability - LYMP2-002 (AID 977);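 note: compound exposure lasted 24 h at 37 °C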
Method in brief: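 Cytotoxicity is scored as concentration-dependent loss of cellular ATP in a human lymphoblastoid line after 24 hr compound treatment at 37 C. AC50 is obtained by modelling concentration-response data with the Hill equation.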

[4] = Cell Viability - LYMP2-020 (AID 986); note: nearly all actives have a fitted effect of over 55% in size
Method in brief: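 Acute cytotoxicity in a human lymphoblastoid line is scored as a concentration-dependent fall in cellular ATP after 24 hr at 37 C in complete medium. The positive control is tetraoctylammonium bromide, and potency is given as Hill-fit AC50.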

[5] = qHTS assay for small molecule antagonists of retinoid X receptor alpha signaling (AID 588546); settings: HEK293T RXRa-UAS-bla, beta-lactamase ratio, antagonist mode; measured here: W530 green channel, cytotoxicity proxy;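 note: cells stimulated with 9-cis-retinoic acid as agonist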
Method in brief: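 Beta-lactamase reporter inhibition, read as CCF4 fluorescence ratio (ex 405, em 460/530 nm) after 2 h at RT. HEK293T UAS-bla cells, 2500/well, were stimulated with 9-cis-RA at 500 or 100 nM final alongside test compound for 18 h at 37 C.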

[6] = qHTS assay for environmental chemicals that activate the Aryl hydrocarbon Receptor (AhR) signaling pathway (AID 651777); settings: 1A2-DRE human hepatoma cells, luciferase, 24 h; activation: stronger effect = higher value; note: nearly all actives have a fitted effect of over 15% in size; note: potency is the fitted concentration of half-maximal effect
Method in brief: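 Human hepatoma 1A2-DRE cells stably carrying a DRE/CYP1A2 promoter–luciferase reporter, 1,200 cells/well, exposed to compound 24 hr at 37 C. Luciferase read by One-Glo luminescence after 30 min at room temperature; increased signal marks AhR activation.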

[7] = Cell Viability - BJ (AID 421; calls by dose curve;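 note: potency is the fitted concentration of half-maximal effect; cells exposed to compound for 40 hours at 37 °C before readout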); settings: BJ fibroblast viability, qHTS
Method in brief: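 Cytotoxicity in human BJ foreskin fibroblasts is scored as loss of cellular ATP after a 40-hour exposure, measured by luciferase luminescence. Controls are DMSO and 100 uM tamoxifen.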

[8] = Cell Viability - HepG2 (AID 433; calls by dose curve;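 note: potency is the fitted concentration of half-maximal effect; cells exposed to compound for 40 hours; potency for ATP loss meaning cytotoxicity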); settings: qHTS
Method in brief: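 HepG2 hepatocellular carcinoma cells (1500/well) were treated with compounds for 40 h at 37 °C in complete medium; intracellular ATP was read by CellTiter-Glo luminescence. Data were normalized to DMSO and 100 uM tamoxifen, and AC50 came from Hill fits.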

[9] = Cell Viability - Mesenchymal (AID 546); settings: mesenchymal cells viability, qHTS; activity change, negative = cytotoxicity: at 91.7 µM (top of the series);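 note: cells exposed to compound for 40 hours before reading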
Method in brief: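 AC50 values reflect the drop in intracellular ATP in a human kidney mesenchymal line derived from normal glomeruli. Treatment lasts 40 hr at 37 °C in complete medium, and the signal comes from CellTiter-Glo luminescence.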

[10] = Cell Viability - LYMP1-002 - Assay at 16 hr (AID 948)
Method in brief: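 Human lymphoblastoid cells (LYMP1-002), 2500/well, were preincubated 5 hr at 37 C, then exposed to compounds for 16 hr at 37 C in complete medium. Cellular ATP was read by CellTiter-Glo luminescence after 30 min at room temperature; AC50 from Hill fits.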

[11] = Cell Viability - LYMP2-003 (AID 965);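 note: cells exposed to compounds for 24 h before reading; nearly all actives have a fitted effect of over 50% in size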; note: potency is the fitted concentration of half-maximal effect
Method in brief: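 Human lymphoblastoid cells (2500/well) were pre-incubated 5 hr at 37 C, then exposed to compounds over a concentration range for 24 hr at 37 C. Intracellular ATP was read by CellTiter-Glo luminescence; AC50 came from Hill-equation fits.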

[12] = Cell Viability - LYMP2-011 (AID 969); note: nearly all actives have a fitted effect of over 60% in size
Method in brief: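 Acute toxicity is scored as a concentration-dependent drop in intracellular ATP of a human lymphoblastoid line after 24 hr treatment. Values are AC50s modeled with the Hill equation.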

[13] = Cell Viability - LYMP2-013 (AID 970); note: nearly all actives have a fitted effect of over 55% in size
Method in brief: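 Acute toxicity was measured in human lymphoblastoid cells (2500/well) exposed to compound titrations for 24 hr, with ATP luminescence (CellTiter-Glo) as read-out and AC50 fitted by Hill equation.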

[14] = Cell Viability - LYMP2-023 (AID 975);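 note: cellular ATP measured by luciferase luminescence as viability proxy; nearly all actives have a fitted effect of over 55% in size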
Method in brief: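 Concentration-dependent drop in intracellular ATP measures acute cytotoxicity in a human lymphoblastoid line treated for 24 hours in complete culture medium. AC50 values are taken from Hill-equation fits of qHTS data.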

[15] = Cell Viability - LYMP2-006 (AID 978); note: nearly all actives have a fitted effect of over 60% in size
Method in brief: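 Human lymphoblastoid cells, 2500 per well, were preincubated 5 hr at 37 C, then exposed to compounds for 24 hr at 37 C in complete medium. Viability was read as intracellular ATP by CellTiter-Glo luminescence; AC50 from Hill-equation fits of qHTS concentration-response data.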

[16] = Cell Viability - LYMP2-008 (AID 980); note: nearly all actives have a fitted effect of over 60% in size
Method in brief: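 Acute cytotoxicity is scored as concentration-dependent loss of cellular ATP in a human lymphoblastoid line after 24 hr treatment at 37 C. ATP is quantified by luciferase luminescence.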

[17] = Cell Viability - LYMP2-012 (AID 982);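 note: cellular ATP by luciferase luminescence where a drop means cytotoxicity; cells exposed to compound for one day before reading; nearly all actives have a fitted effect of over 55% in size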
[18] = Cell Viability - LYMP2-022 (AID 987); note: nearly all actives have a fitted effect of over 55% in size; note: potency is the fitted concentration of half-maximal effect
Method in brief: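 Acute toxicity in a human lymphoblastoid line is scored as decreased intracellular ATP after 24 hr compound treatment at 37 C. ATP is measured by CellTiter-Glo luminescence; curves are fitted with the Hill equation to give AC50.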

[19] = Cell Viability - LYMP2-024 (AID 988); note: nearly all actives have a fitted effect of over 60% in size
Method in brief: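 Acute toxicity is measured as concentration-dependent loss of intracellular ATP in a human lymphoblastoid line treated 24 hours at 37 C. Luciferase luminescence quantifies ATP; AC50 values come from standard Hill-equation modelling.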

[20] = Cell Viability - LYMP1-002 - Assay at 40 hr (AID 994); note: nearly all actives have a fitted effect of over 60% in size
Method in brief: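 Viability in the human lymphoblastoid line was measured as intracellular ATP via CellTiter-Glo after 40 hr compound exposure. Tetraoctylammonium bromide served as positive control.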

In the case of Cc1c(C(=O)O)c(O)cc2c1C(=O)c1c(O)c([C@H]3O[C@H](CO)[C@@H](O)[C@H](O)[C@H]3O)c(O)c(O)c1C2=O, the Potency [1] is reported as “inactive”, the outcome [2] is reported as “inactive” and the Potency [3] is reported as “inactive”. The Potency [4] was “inactive”, the max response [5] was -15.8% and the activation [6] was -4.11% (inactive).

With O=C(Cl)c1ccc([N+](=O)[O-])cc1 the Potency [7] was > 92 µM (inactive), the Potency [8] was > 92 µM (inactive) and the Potency [9] was “inactive”. The Potency [1] was “inactive”, the Potency [10] was “inactive” and the outcome [2] was “inactive”. For the same compound, the Potency [11] was “inactive”, the Potency [12] was “inactive” and the Potency [13] was “inactive”. The Potency [14] was “inactive”, the Potency [3] was “inactive” and the Potency [15] was “inactive”. For the same compound, the Potency [16] was “inactive”, the Potency [17] was “inactive” and the Potency [4] was “inactive”. The Potency [18] was “inactive”, the Potency [19] was “inactive” and the Potency [20] was “inactive”. It also gave a max response [5] of -4.54%.

With O=[N+]([O-])c1cc(N(CCO)CCO)ccc1NCCO the Potency [1] was “inactive”, the outcome [2] was “inactive” and the Potency [12] was “inactive”. The Potency [3] was “inactive”, the Potency [16] was “inactive” and the Potency [17] was “inactive”. For the same compound, the Potency [4] was “inactive”, the Potency [18] was “inactive” and the Potency [19] was “inactive”. For the same compound, the Potency [20] was “inactive”, the max response [5] was 5.15% and -22.9% and the activation [6] was -2.68% (inactive) and -1.58% (inactive).

In the case of CCN(CC)c1ccc(N)cc1, the Potency [9] is reported as “inactive”, the Potency [1] is reported as “inactive” and the Potency [10] is reported as “inactive”. The Potency [11] was 39.8 µM (active), the Potency [18] was 39.8 µM (active) and the max response [5] was 9.43%. For the same compound, the Potency [6] was 44.7 µM (active).

With Cc1cc2nc(N)sc2cc1C the Potency [7] was > 92 µM (inactive), the Potency [1] was “inactive” and the Potency [10] was “inactive”. The outcome [2] was “inactive”, the Potency [11] was “inactive” and the Potency [12] was “inactive”. The Potency [13] was “inactive”, the Potency [14] was “inactive” and the Potency [3] was “inactive”. For the same compound, the Potency [15] was “inactive”, the Potency [16] was “inactive” and the Potency [17] was “inactive”. The Potency [4] was “inactive”, the Potency [18] was “inactive” and the Potency [19] was “inactive”. For the same compound, the Potency [20] was “inactive” and the max response [5] was 0.388%.

For Cc1cc(-c2ccc(N=Nc3cc(S(=O)(=O)O)c4ccccc4c3N)c(C)c2)ccc1N=Nc1cc(S(=O)(=O)O)c2ccccc2c1N, the Potency [1] was “inactive”, the outcome [2] was “inactive” and the Potency [11] was “inactive”. The Potency [18] was “inactive”, the max response [5] was -6.21% and the activation [6] was 0.307% (inactive).

With Nc1ccc2c(c1)C(=O)c1ccccc1C2=O the Potency [7] was > 92 µM (inactive), the Potency [1] was “inactive” and the Potency [10] was “inactive”. The outcome [2] was “inactive”, the Potency [11] was “inactive” and the Potency [13] was “inactive”. For the same compound, the Potency [14] was “inactive”, the Potency [15] was “inactive” and the Potency [16] was “inactive”. For the same compound, the Potency [17] was “inactive”, the Potency [4] was “inactive” and the Potency [19] was “inactive”. For the same compound, the Potency [20] was “inactive”, the max response [5] was -11.8% and -6.92% and the Potency [6] was 14.1 µM (active) and 44.7 µM (active).

In the case of c1ccc(Nc2cccc3ccccc23)cc1, the Potency [7] is reported as > 92 µM (inactive), the Potency [8] is reported as > 92 µM (inactive) and the Potency [9] is reported as “inactive”. For the same compound, the Potency [1] was “inactive”, the Potency [10] was “inactive” and the outcome [2] was “inactive”. For the same compound, the Potency [11] was “inactive”, the Potency [12] was “inactive” and the Potency [13] was “inactive”. The Potency [14] was “inactive”, the Potency [3] was “inactive” and the Potency [15] was “inactive”. For the same compound, the Potency [16] was “inactive”, the Potency [17] was “inactive” and the Potency [4] was “inactive”. For the same compound, the Potency [18] was “inactive”, the Potency [19] was “inactive” and the Potency [20] was “inactive”. The max response [5] was 1.85%.

In the case of Cc1c2ccccc2c(C)c2c1ccc1ccccc12, the Potency [7] is reported as 13.8 µM (active), the Potency [9] is reported as “inactive” and the Potency [1] is reported as “inactive”. The Potency [10] was “inactive”, the outcome [2] was “inactive” and the Potency [11] was “inactive”. For the same compound, the Potency [12] was “inactive”, the Potency [13] was “inactive” and the Potency [14] was “inactive”. The Potency [3] was “inactive”, the Potency [15] was “inactive” and the Potency [16] was “inactive”. For the same compound, the Potency [17] was “inactive”, the Potency [4] was “inactive” and the Potency [18] was “inactive”. The Potency [19] was “inactive” and the max response [5] was -10.9%.
